Screens as filed in PubChem.
A selection: hits, their analogues and other compounds. The true share with any hit is near 4%.
TROY signal inh: blocks TROY-dependent signaling in reporter cells | Q293 LMP1-TROYcd NF-kB luciferase reporter, 4 h | inhibition, % at 10 µM | 360,000 tested, 0.98% active | AID 1347056;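 active = compounds whose plate-normalised and pattern-corrected inhibition of the luciferase reporter signal at the single screening dose is 50% or more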
HIF-2a block: HIF-2a inhibition; 786-0 RCC cells HIF-2a reporter, luciferase luminescence, overnight; inhibition, % at 18.8 µM; 360,000 tested, 0.72% active; AID 624352;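 active = inhibition of the luminescence signal of 40% or more relative to plate controls, in a single-dose primary screen at 18.75 µM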
KKLEB cytotox: reduces viability of KKLEB cystic fibrosis airway cells; AID 602141; 360,000 tested, 0.36% active; KKLEB CF airway cells viability, ATPlite luminescence, overnight; active compounds read low; cells stimulated with P. aeruginosa culture filtrate; activity change (cytotoxicity), % at 5 µM;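 active = corrected activity change at or below -50% at 5 µM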
TWEAK Fn14 block: TWEAK-Fn14 signaling inhibition | inhibition, % at 10 µM | TWEAK-stimulated Fn14 reporter cells, luciferase luminescence, 8 h | 360,000 tested, 2% active; in the data active = inhibition above about 50%
Peg3 prom inh: Peg3 promoter activity inhibition. HeLa PEG-Prom luciferase reporter, luminescence, overnight. inhibition, % at 20 µM. 360,000 tested, 1.7% active. AID 588405;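 active = inhibition of at least 50% at 20 µM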
CF NFkB block: blocks PAF-induced NF-kB reporter in cystic fibrosis cells; 360,000 tested, 0.86% active; KKLEB NF-kB-GFP reporter, GFP fluorescence overnight; inhibition, % at 5 µM;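 active = at least 50% inhibition at 5 µM, scaled per plate between neutral and stimulator controls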;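 also: PAF is a Pseudomonas aeruginosa culture filtrate used as stimulus; plate controls were PAF-stimulated DMSO wells for no effect and unstimulated DMSO wells for full effect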
The depositor's hits bear a star; · = no result shown.

SMILES | TROY signal inh | HIF-2a block | KKLEB cytotox | TWEAK Fn14 block | Peg3 prom inh | CF NFkB block
O=C(NCc1ccc(F)cc1)C(c1ccccc1)c1ccccc1 | 1 | 21 | 4 | 54* | 12 | -12
O=C(NCCC1CCCCN1S(=O)(=O)c1ccc(Cl)cc1)C(=O)NCc1ccncc1 (configuration not stated) | -3 | 35 | 9 | 5 | 31 | -2
CCCN(CCC)C(=O)CSc1nc2ccccc2c(=O)n1CC1COc2ccccc2O1 (configuration not stated) | -9 | 14 | -11 | 1 | 51* | -14
O=C(COc1ccc2c3c(c(=O)oc2c1)CCCC3)NCc1ccncc1 | -16 | -26 | 5 | 3 | -6 | -12
CCN(CC)CCOC(=O)c1cccc2c1-c1ccccc1C2O (configuration not stated) | -14 | 15 | -8 | -17 | 11 | -8
CCc1ccc(-n2c(SCC(=O)Nc3cc(C)[nH]n3)nc3[nH]ncc3c2=O)cc1 | · | 1 | 7 | 98* | 20 | 0
COc1ccc(/C(C)=N/OCC(=O)N=Nc2c(O)[nH]c3ccc(Br)cc23)cc1 | 17 | -10 | -53* | 9 | 3 | 47
CCCc1cc(=O)[nH]c(SCC)n1 | 3 | 3 | 11 | 9 | 22 | -21
CC1CCCN(C(=O)CSc2n[nH]c(-c3cccs3)n2)C1 (configuration not stated) | -18 | -64 | 6 | -10 | -47 | 8
CCc1cc2ccc(OC)cc2nc1SCC(=O)NNC(C)=O | 8 | 4 | -4 | 10 | 19 | -4
CCN(CC)C(=O)[C@H]1C[C@H](CC(=O)NCC23CC4CC(CC(C4)C2)C3)C(=O)N2CCc3c([nH]c4ccc(Cl)cc34)[C@]12C | 45 | -7 | -6 | 54* | 59* | 25
CC(=O)c1sc2nc(C)cc(C)c2c1N | 1 | 7 | -6 | 0 | -27 | 0
Cc1ccc(OC(F)F)c(NC(=O)Nc2cccc(C(F)(F)F)c2)c1 | 40 | -67 | -20 | 75* | 30 | 17
c1ccc(Nc2nc3ccccc3n3cnnc23)cc1 | -8 | 0 | 13 | -43 | 16 | -118
Cc1ccc(-c2csc(NC(=S)NC(=O)/C=C/c3ccco3)n2)cc1 | -30 | -114 | -31 | 18 | 4 | 22
Oc1ccccc1-n1c(-c2ccccc2)ccc1-c1ccccc1 | -42 | -70 | -37 | 0 | 57* | 38
Cc1cc(C)c(NC(=S)NC(NC(=O)c2ccccc2)C(Cl)(Cl)Cl)c(C)c1 (configuration not stated) | 26 | -5 | -12 | 14 | 69* | 12
CN(C)/N=C/C=C1\CCC/C(=C\c2ccc(F)c(F)c2)C1=O | -13 | -98 | -2 | 87* | 41 | -12
Cc1nn(-c2ccccc2)c(Cl)c1/C=N/Nc1ccc(S(=O)(=O)Nc2ccccc2C(=O)O)cc1[N+](=O)[O-] | 52* | 8 | -12 | -4 | 2 | 4
COc1ccc(-c2csc(NC(C)c3nc4cc(Cl)c(Cl)cc4n3CCCO)n2)cc1 (configuration not stated) | 55* | -67 | -20 | 48 | 3 | 13
Cc1ccc(-c2c3c(=O)n(C)c(=O)n(C)c3cn2Cc2ccccc2)cc1 | -17 | 12 | -10 | -25 | -9 | -1
O=C(O)c1c2c(nc3ccccc13)/C(=C/c1ccc(OC(F)F)cc1)CCC2 | -39 | -136 | 6 | -16 | -101 | 0
O=C(CNC(=O)c1cccs1)c1ccc(F)cc1 | 19 | -71 | -1 | 52* | -95 | -3
CC1(C)Cc2nc(-c3ccccc3)nc(SCC(=O)N3CCCC3)c2CO1 | 15 | 15 | 16 | -3 | 8 | -8
O=C(CSc1nc2[nH]ncc2c(=O)n1-c1ccccc1)c1ccc2c(c1)OCCO2 | 22 | 7 | 0 | 34 | 57* | -11
Cc1ccc2c(Cl)cc(Cl)c(OCC(=O)Nc3cccc(S(=O)(=O)N(C)C)c3)c2n1 | 20 | 15 | -23 | -14 | 7 | 34
CCC(CO)Oc1cc(NCc2ccc(C)cc2)c2ncn(C(C)C)c2c1 (configuration not stated) | -9 | 13 | -20 | 2 | 14 | 25
CC(=O)Nc1cccc(NC(=O)CSc2nc(C)c(C)c(C)c2C#N)c1 | 22 | 12 | 7 | 37 | -7 | -8
